Screen size: about 52,000 compounds; about 4,300 (8.3%) were called active. For the sample, actives were picked, then their nearest neighbours and some compounds at random. Values without a mark were called inactive. Rule as the data show it: active = survival mostly below about 52% (no sharp cut-off); inactive = mostly above about 56%.
What follows are compounds tested on DeltatarO mutant (assay: growth inhibition of S. aureus wild type versus tarO mutant, primary screen, teichoic acid synthesis inhibitors, RN4220, OD600 (AID 463173)). Settings: OD600, 18 h, hits give low values, screened at 18.75 µg/mL (by protocol).

SMILES | survival
Cc1sc2ncn(CC(=O)N3CCN(c4ccccc4)CC3)c(=O)c2c1S(=O)(=O)N1CCN(c2ncccn2)CC1 | 126%
Cc1nc2nc(NC(=O)c3ccc(F)cc3)[nH]n2c(=O)c1Cc1ccccc1 | 101%
Cc1cccc(Cc2c(C)nc3nc(SCC(=O)NCc4ccc(F)cc4)nn3c2C)c1 | 56%
Cc1ccc(S(=O)(=O)c2nc(-c3ccccc3)oc2N2CCN(c3ccccc3)CC2)cc1 | 85%
CCC(=O)OCCCNc1nc(-c2ccc(Cl)cc2)nc2ccccc12 | -2% (active)
Cc1cccc(CN2C(=O)c3ccccc3Sc3ccc(C(=O)N4CCCC4)cc32)c1 | 83%
Cc1cc2c(cc3c(SCc4ccccc4Cl)nnc(C)n32)o1 | 49% (active)
COc1ccc(N=C2SCC(=O)N2C)cc1 | 76%
CC(C)COc1ccc(C(=O)N2CCN(CCc3ccccn3)CC2)cc1 | 63%
CN(Cc1ccccc1)C1CCNCC1 | 90%
Cc1ccc(C)c(Cn2cc(CCC(=O)NC3CCCCC3)c3ccccc32)c1 | 86%
Cc1cc(C)n(-c2nc3ccccc3nc2Nc2ccc(N(C)C)cc2)n1 | -2% (active)
O=S(=O)(c1ccc(Cl)cc1)c1nc(-c2ccccc2)oc1N1CCN(c2ccccc2)CC1 | 86%
CCn1c(SCc2ccccc2F)nc(=O)c2c(C(=O)OC)cc(C3CC3)nc21 | 52% (active)
COc1ccccc1C(=O)NC1(C(F)(F)F)C(=O)Nc2c1c(=O)[nH]c(=O)n2-c1ccc(F)cc1 (stereo unspecified) | 190%
COc1ccc(CNC(=O)COCc2cc(-c3ccc4c(c3)OCO4)on2)cc1 | 94%
Cc1ccc(N(Cc2cccs2)C(=O)c2ccc(OC(C)C)cc2)cc1 | 95%
CCSc1nc2n(n1)C(c1ccc(Cl)cc1Cl)C(C(=O)Nc1ccccc1C)=C(C)N2 (stereo unspecified) | 67%
Cc1cc(C)nc(SCCC(=O)N(C)C)n1 | 84%
Cc1csc2nc(COc3cccc(NC(=O)c4ccccc4F)c3)cc(=O)n12 | 123%
Cc1cccc(N2CCN(C(=O)c3nn(C)c4c3CS(=O)(=O)c3ccccc3-4)CC2)c1C | 67%
Cc1cccc(CSc2ncc(Cl)c(C(=O)Nc3nnc(C)s3)n2)c1 | 73%
Cc1ccc(-c2c(C(=O)N(C)Cc3ccccc3)oc(=O)c3ccccc23)cc1 | 24% (active)

SMILES | survival
CCOc1ccc(S(=O)(=O)N2Cc3ccccc3CC2C(=O)Nc2ccc(NC(C)=O)cc2)cc1 (stereo unspecified) | 69%
Cc1ccc(NC(=O)Cn2c(-c3cncs3)nc3ccccc32)c(Br)c1 | 63%
CCCCN(CC)CCCNC(=O)c1cn(CC(C)C)c(=O)c2c1c1ccccc1n2C | 115%
CCOc1ccc(CC(=O)Nc2c(C(=O)c3ccccc3)oc3ccc(Cl)cc23)cc1OCC | 48%
CN(C1CCCCC1)S(=O)(=O)c1ccc(F)c(C(=O)Nc2ccc(C(F)(F)F)cc2)c1 | 83%
O=S1(=O)C=C(Sc2nnnn2-c2ccccc2)c2ccccc21 | 4% (active)
COc1c(Cl)cc(Cl)cc1CNCCSc1nnnn1C | 74%
CCC1(c2ccccc2)NC(=O)NC1=O (stereo unspecified) | 98%
Cc1ccc(-n2nc(C(=O)N3CCN(c4ccccc4F)CC3)c(=O)n(C)c2=O)cc1 | 93%
CCOc1ccc(C(CC(=O)Nc2ccc(C(=O)OC)cc2)N2Cc3ccccc3C2=O)cc1OC (stereo unspecified) | 73%
COc1ccc(NC(=O)c2cnc(Nc3ccc(C)c(Cl)c3)c3ccccc23)c(OC)c1 | 63%
CCOC(=O)c1cc(-c2ccc(F)cc2)n(CCC(=O)Nc2cc(OC)cc(OC)c2)c1C | 71%
CCOC(=O)c1cc2c(=O)n3ccccc3nc2n(CC2CCCO2)c1=NC(=O)c1ccc(F)cc1 (stereo unspecified) | 54%
COc1ccc(-c2nc(CSCC(=O)N3CCN(c4cccc(C)c4C)CC3)c(C)o2)cc1OC | 49%
O=C(/C(=C\c1ccc(F)cc1)n1ccccc1=O)N1CCCC1 | 102%
Cn1c(=O)c(C(=O)NCCN2CCNCC2)c(O)c2ccccc21 | 68%
COc1cc(Cl)c(C)cc1NC(=O)Cn1ncc2c3ccccc3n(Cc3ccccc3)c2c1=O | 83%
Cc1ccc(C(=O)c2cn(Cc3cccc(C)c3)c3nc(C)ccc3c2=O)cc1 | 54%
Fc1ccc(-c2nc(Nc3cccc(C(F)(F)F)c3)nc3c2COc2ccccc2-3)cc1 | 54%
COc1ccc2oc(-c3ccc(C)c(NC(=O)CSc4ccc(Cl)cc4)c3)nc2c1 | 51% (active)
O=C(c1ccc2c(c1)OCCO2)C1CCCCC1 | 83%
CCOc1ccc(C2Nc3c(C)cccc3-c3cc(C)nn32)cc1 (stereo unspecified) | 0% (active)
Cc1ccccc1NCc1cccn1-c1nnc(N2CCOCC2)s1 | 112%

SMILES | survival
COc1cccc(NC(=O)CSc2c3c(nc4ccccc24)CCCC3)c1 | 43% (active)
CC1CCN(C(=O)c2ccc3nc(N4C(=O)CCC4=O)sc3c2)CC1 | 95%
COc1ccc2c(Sc3ccc(C)cc3)c(C(=O)NC(C)C)[nH]c2c1 | 86%
CCOC(=O)N1CCc2c(sc(NCc3sccc3C)c2C(=O)Nc2ccccc2OCC)C1 | 94%
Cc1c(Cl)cccc1NC(=O)c1ccc(C(=O)Nc2cccc(Cl)c2C)cc1 | 81%
O=C(CCCCn1c(=O)c2ccccc2n(CC(=O)Nc2ccc(F)cc2F)c1=O)NCc1ccccc1Cl | 100%
CCc1ccc(CN(Cc2ccco2)C(=O)c2ccc(C)cc2)cc1 | 41% (active)
Cc1ccc(Cl)cc1NC(=O)CCCn1c(=O)c2cccn2c2ccccc21 | 61%
CCC1C=CCC2C(=O)N(CC(=O)NCCC3=CCCCC3)C(=O)C12 (stereo unspecified) | 73%
COc1cccc(C(=O)Nc2nc3ccc(S(=O)(=O)N4CCCC4)cc3s2)c1 | 79%
CCCOc1cccc(C2c3c(oc4cc(C)c(C)cc4c3=O)C(=O)N2CCCN2CCOCC2)c1 (stereo unspecified) | 64%
CCCSc1ncc(Cl)c(C(=O)Nc2c(C(=O)Nc3ccc(OC)cc3)oc3ccccc23)n1 | 68%
O=C(c1cc(-c2ccccc2)on1)N1CCCCC1 | 95%
CC(=O)c1ccc(NS(=O)(=O)c2ccc3[nH]c4c(c3c2)CCCCCC4)cc1 | 84%
CC(C)NC(=O)C1CCN(Cc2ccccc2Cl)CC1 | 92%
COc1ccc(NC(=O)c2oc3c(c2C)-c2nn(Cc4c(F)cccc4Cl)cc2CC3)c(OC)c1 | 72%
Cc1ccc(CNC(=O)c2oc3c(c2C)-c2nn(Cc4ccc(Cl)cc4)cc2CC3)cc1 | 57%
CCOc1ccccc1NC(=O)NCc1noc2ccc(C)cc12 | 35% (active)
Cc1cc(C)cc(NC(=O)CSc2nnc(CNC(=O)c3c(F)cccc3Cl)o2)c1 | 132%
CCCNS(=O)(=O)c1cc(-c2nnc3c4ccccc4c(C)nn23)ccc1OC | 100%
CCOc1ccc(NC(=O)Cn2c(=O)oc3cc(S(=O)(=O)N4CCCCCC4)ccc32)cc1 | 75%
O=C(O)CC(NC(=O)Cc1ccccc1)c1ccccc1 (stereo unspecified) | 99%
COC(=O)c1ccc(C2Nc3c(C)cccc3-c3cc(C)nn32)cc1 (stereo unspecified) | 74%

SMILES | survival
CC(C)CN(CCCNC(=O)c1cc(-c2ccc(Br)s2)nc2ccccc12)CC(C)C | 91%
CC1CCCN(c2csc3ccccc3c2=O)C1 (stereo unspecified) | 69%
CCn1cc(C(=O)NCCc2ccc(Cl)cc2)c(=O)c2cc(S(=O)(=O)N3CCc4ccccc4C3)ccc21 | 54% (active)
CCOCCc1nn2c(=O)cc(COC(=O)COc3ccccc3Cl)nc2s1 | 88%
CC(=O)N1CCOc2cc(S(=O)(=O)Nc3cc(C(F)(F)F)ccc3Cl)c(C)cc21 | 94%
COc1ccccc1CNC(=O)c1ccc2c(c1)N(Cc1ccc(C)cc1)CCS2 | 83%
Cc1ccc(C(CC(=O)Nc2ccc(F)c(Cl)c2)N2Cc3ccccc3C2=O)cc1 (stereo unspecified) | 88%
CCOCCn1ccc2c(OCC(=O)Nc3cccc(F)c3)cccc2c1=O | 91%
COc1cc(OC)c(Nc2c3c(nc4nc(-c5cccs5)nn24)CCCC3)cc1Cl | 89%
c1ccc(N2CCN(Cc3cccn3-c3nnc(N4CCN(C5CCCCC5)CC4)s3)CC2)cc1 | 76%
CCCC(=O)Nc1nnc(SCc2cc(=O)n3ccccc3n2)s1 | 87%
Cc1cc(C)n(-c2nc3ccccc3nc2Nc2ccc(Cl)c(Cl)c2)n1 | 0% (active)
COc1ccc2c(c1)Cc1sc(NC(=O)c3ccc(Cl)cc3)nc1-2 | 80%
Cc1cccc(NC(=O)CN(C)S(=O)(=O)c2cnc[nH]2)c1C | 97%
COc1ccc(CNC(=O)c2ccc3c(c2)nc2n3CCCCC2)cc1 | 89%
Cc1cc(F)ccc1NC(=O)c1c(C)oc2c1C1=NCCN1C=N2 | 102%
CCOC(=O)Cn1c(=O)n(C2CCCCC2)c2nc(-c3ccc(OCC)cc3)nc(C(N)=O)c21 | 86%
Cc1ccc(OCCCCn2c(CCNC(=O)C(C)(C)C)nc3ccccc32)cc1 | 42% (active)
CC1CCCCN1C(=O)CSc1c2c(nc3cc(Cl)ccc13)CCCC2 (stereo unspecified) | -6% (active)
Cc1ccc(NC(=O)c2nc[nH]c2C(=O)N2CCCCC2)c(C(=O)c2ccccc2)c1 | 82%
Cc1cccc(C(=O)NCC(=O)OCc2cc(=O)n3nc(C)sc3n2)c1 | 82%
CCOC(=O)c1scc(-c2ccc(C)cc2)c1S(=O)(=O)Nc1cc(Cl)ccc1OC | -5% (active)

From PubChem BioAssay AID463173 (ICCB-Longwood Screening Facility, Harvard Medical School, 2010)
